Data published in PubChem BioAssay (NCI).
About 83,000 compounds went through this panel and 20% of them were active in at least one assay; those are over-represented in the sample as a whole.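 Interpretation: 100, growth as untreated; towards 0, rising growth inhibition; 0, no net growth; 0 to -100, cell death. Compounds scoring below 10 were considered active.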 Active and inactive are the calls of the source.

What was measured:
Test in all cases: NCI-60 one-dose screen, 48 h (100 = growth as untreated, 0 = no growth, -100 = all killed)
Settings in all cases: 10 µM unless noted
HCT-15 colon = test system: HCT-15 colon
HT29 colon = test system: HT29 colon
SNB-75 CNS = test system: SNB-75 CNS
SNB-19 CNS = test system: SNB-19 CNS
U251 CNS = test system: U251 CNS
PC-3 prostate = test system: PC-3 prostate
SK-MEL-5 melanoma = test system: SK-MEL-5 melanoma
UACC-62 melanoma = test system: UACC-62 melanoma
LOX IMVI melanoma = test system: LOX IMVI melanoma
SK-MEL-28 melanoma = test system: SK-MEL-28 melanoma
SK-MEL-2 melanoma = test system: SK-MEL-2 melanoma
EKVX NSCLC = test system: EKVX NSCLC
SN12C renal = test system: SN12C renal
UO-31 renal = test system: UO-31 renal
TK-10 renal = test system: TK-10 renal
ACHN renal = test system: ACHN renal
CAKI-1 renal = test system: CAKI-1 renal
A498 renal = test system: A498 renal
CCRF-CEM leukemia = test system: CCRF-CEM leukemia
MOLT-4 leukemia = test system: MOLT-4 leukemia

Measured: growth

CCOC(=O)c1cnc2ccc(Br)cc2c1Nc1cccc(S(N)(=O)=O)c1
inactive: HCT-15 colon 90.8% | HT29 colon 107% | SNB-75 CNS 80.6% | SNB-19 CNS 88% | U251 CNS 91.9% | PC-3 prostate 94.5% | SK-MEL-5 melanoma 89.1% | UACC-62 melanoma 103% | LOX IMVI melanoma 101% | SK-MEL-28 melanoma 109% | SK-MEL-2 melanoma 109% | EKVX NSCLC 96.2% | SN12C renal 97.3% | UO-31 renal 81.2% | TK-10 renal 105% | ACHN renal 96.2% | CAKI-1 renal 74.1% | A498 renal 66.5% | CCRF-CEM leukemia 102% | MOLT-4 leukemia 85.1%

C[n+]1cccc(NC(=O)c2ccc3ccc4ccc(C(=O)Nc5ccc[n+](C)c5)nc4c3n2)c1
inactive: HCT-15 colon 61.2% | HT29 colon 34.2% | SNB-75 CNS 12.8% | SNB-19 CNS 14.3% | U251 CNS 13% | PC-3 prostate 55.3% | LOX IMVI melanoma 64.5% | SK-MEL-28 melanoma 31.2% | SK-MEL-2 melanoma 56.9% | EKVX NSCLC 68.1% | UO-31 renal 65.4% | TK-10 renal 94.2% | ACHN renal 41.8% | CAKI-1 renal 52.3% | A498 renal 95.3% | CCRF-CEM leukemia 71.1% | MOLT-4 leukemia 71.5%
active: SK-MEL-5 melanoma 1.98% | UACC-62 melanoma -54.4% | SN12C renal -14.8%

COC(=O)[C@H](CC(C)C)NC(=O)NC(=O)NC(=O)CI
active: HCT-15 colon -36% | HT29 colon -43.2% | LOX IMVI melanoma -78.6% | UO-31 renal -76.3% | CAKI-1 renal -69.2% | CCRF-CEM leukemia -46.3% | MOLT-4 leukemia 4.18%
inactive: SNB-75 CNS 102% | SNB-19 CNS 92% | U251 CNS 90.6% | PC-3 prostate 78.3% | SK-MEL-5 melanoma 92.6% | UACC-62 melanoma 86.4% | SK-MEL-28 melanoma 89.6% | SK-MEL-2 melanoma 78.8% | EKVX NSCLC 94.8% | SN12C renal 76.5% | TK-10 renal 72.3% | ACHN renal 37% | A498 renal 82.8%

O=C(O)CC1CCCCC1c1ccccc1 (stereo not given)
inactive: HCT-15 colon 97.8% | HT29 colon 101% | SNB-75 CNS 106% | SNB-19 CNS 106% | U251 CNS 105% | PC-3 prostate 90% | SK-MEL-5 melanoma 105% | UACC-62 melanoma 102% | LOX IMVI melanoma 103% | SK-MEL-28 melanoma 119% | SK-MEL-2 melanoma 97.7% | EKVX NSCLC 115% | SN12C renal 105% | UO-31 renal 75.2% | TK-10 renal 100% | ACHN renal 102% | CAKI-1 renal 103% | A498 renal 122% | CCRF-CEM leukemia 101% | MOLT-4 leukemia 109%

COc1ccc(-c2nc3ccccn3c2/C=C/C(=O)c2cc(OC)c(OC)c(OC)c2)cc1OC
inactive: HCT-15 colon 22.1% | HT29 colon 16.7% | SNB-75 CNS 46.1% | SNB-19 CNS 29.8% | PC-3 prostate 26.1% | UACC-62 melanoma 19.9% | SK-MEL-28 melanoma 29.1% | EKVX NSCLC 28.5% | SN12C renal 31% | UO-31 renal 17% | TK-10 renal 43% | ACHN renal 19.9% | CCRF-CEM leukemia 16.4% | MOLT-4 leukemia 25.5%
active: U251 CNS 7.81% | SK-MEL-5 melanoma -86.7% | LOX IMVI melanoma 4.18% | SK-MEL-2 melanoma -28.5% | CAKI-1 renal 8.16% | A498 renal -14.1%

NC1=NC(=O)NC1(c1ccccc1)c1ccccc1
inactive: HCT-15 colon 97.5% | HT29 colon 111% | SNB-75 CNS 89.9% | SNB-19 CNS 98.9% | U251 CNS 97.4% | PC-3 prostate 94.3% | SK-MEL-5 melanoma 95.9% | UACC-62 melanoma 101% | LOX IMVI melanoma 91.3% | SK-MEL-28 melanoma 109% | SK-MEL-2 melanoma 68.2% | EKVX NSCLC 111% | SN12C renal 88.1% | UO-31 renal 96.3% | TK-10 renal 92% | ACHN renal 95.8% | CAKI-1 renal 94.6% | A498 renal 87.6% | CCRF-CEM leukemia 86.2% | MOLT-4 leukemia 87.6%

CCc1ccc(NC(=O)N[C@@H](Cc2cc(F)cc(F)c2)C(=O)N[C@@H]2C(=O)N3C[C@H](O)C[C@H]3C(=O)N3CCOC[C@H]3C(=O)N[C@@H](C)C(=O)N3C[C@H](C)C[C@H]3C(=O)O[C@H]2C)cc1
active: SNB-75 CNS 8.76%
inactive: HCT-15 colon 108% | HT29 colon 31.2% | SNB-19 CNS 20.2% | U251 CNS 24.8% | PC-3 prostate 14.4% | SK-MEL-5 melanoma 85% | UACC-62 melanoma 29.7% | LOX IMVI melanoma 41.6% | SK-MEL-28 melanoma 39.7% | SK-MEL-2 melanoma 29% | EKVX NSCLC 79% | SN12C renal 24.3% | UO-31 renal 78.7% | TK-10 renal 95.8% | ACHN renal 103% | CAKI-1 renal 84.4% | A498 renal 38.6% | CCRF-CEM leukemia 50.9% | MOLT-4 leukemia 43.3%

CC(C)(C)c1cc(C(=O)Nc2ccc(C(=O)NCCN)cc2)cc(C(C)(C)C)c1
active: HT29 colon -21.7% | U251 CNS -6.92% | UACC-62 melanoma -71.8% | LOX IMVI melanoma -65.5% | SK-MEL-28 melanoma -64.4% | CCRF-CEM leukemia 3.44%
inactive: HCT-15 colon 76.6% | SNB-75 CNS 55.6% | SNB-19 CNS 33.6% | PC-3 prostate 25.9% | SK-MEL-5 melanoma 23.8% | SK-MEL-2 melanoma 60.3% | EKVX NSCLC 71.2% | SN12C renal 12.8% | UO-31 renal 69.5% | TK-10 renal 90.9% | ACHN renal 44.4% | CAKI-1 renal 71.7% | A498 renal 13.1% | MOLT-4 leukemia 10.9%

c1ccc2c(c1)CN(CCCN1CCOCC1)C2
inactive: HCT-15 colon 102% | HT29 colon 107% | SNB-75 CNS 89.7% | SNB-19 CNS 96.1% | U251 CNS 97.8% | PC-3 prostate 96.4% | SK-MEL-5 melanoma 99.1% | UACC-62 melanoma 96.7% | LOX IMVI melanoma 107% | SK-MEL-28 melanoma 105% | SK-MEL-2 melanoma 105% | EKVX NSCLC 100% | SN12C renal 96.6% | UO-31 renal 93.1% | TK-10 renal 95.4% | ACHN renal 100% | CAKI-1 renal 87.2% | A498 renal 101% | CCRF-CEM leukemia 102% | MOLT-4 leukemia 103%

O=C(O)c1cc([N+](=O)[O-])ccc1Br
inactive: HCT-15 colon 98.4% | HT29 colon 103% | SNB-75 CNS 89.5% | SNB-19 CNS 99.1% | U251 CNS 96.3% | PC-3 prostate 100% | SK-MEL-5 melanoma 98.9% | UACC-62 melanoma 91.9% | LOX IMVI melanoma 94.7% | SK-MEL-28 melanoma 97.8% | SK-MEL-2 melanoma 107% | EKVX NSCLC 98.5% | SN12C renal 101% | UO-31 renal 86.3% | TK-10 renal 95.5% | ACHN renal 94.2% | CAKI-1 renal 97.6% | A498 renal 106% | CCRF-CEM leukemia 105% | MOLT-4 leukemia 99.8%

Cn1cc(-c2noc(C(=O)c3cn(C)c4ncc(Br)cc34)n2)c2ccccc21
active: CCRF-CEM leukemia -49.1%
inactive: HCT-15 colon 97.7% | HT29 colon 105% | SNB-75 CNS 77.9% | SNB-19 CNS 96.6% | U251 CNS 93.8% | PC-3 prostate 92.3% | SK-MEL-5 melanoma 95.6% | UACC-62 melanoma 89.3% | LOX IMVI melanoma 96.8% | SK-MEL-28 melanoma 101% | SK-MEL-2 melanoma 95.4% | EKVX NSCLC 85.5% | SN12C renal 94.8% | UO-31 renal 79.3% | TK-10 renal 107% | ACHN renal 102% | CAKI-1 renal 89.5% | A498 renal 75.3% | MOLT-4 leukemia 105%

COc1ccc(N(c2nc(-c3ccc([N+](=O)[O-])cc3)cs2)C(C)C)cc1
inactive: HCT-15 colon 88% | HT29 colon 97.2% | SNB-75 CNS 103% | SNB-19 CNS 89.9% | U251 CNS 90.3% | PC-3 prostate 84% | SK-MEL-5 melanoma 78.9% | UACC-62 melanoma 68.4% | LOX IMVI melanoma 80.9% | SK-MEL-28 melanoma 103% | SK-MEL-2 melanoma 92.1% | EKVX NSCLC 65.8% | SN12C renal 91.4% | UO-31 renal 69.3% | TK-10 renal 88.9% | ACHN renal 89% | CAKI-1 renal 62.6% | A498 renal 59.5% | CCRF-CEM leukemia 62.5% | MOLT-4 leukemia 68.5%

O=C(CCN1CCCCC1)c1ccc(Cl)cc1
inactive: HCT-15 colon 98.5% | HT29 colon 104% | SNB-75 CNS 89.1% | SNB-19 CNS 103% | U251 CNS 107% | PC-3 prostate 91.6% | SK-MEL-5 melanoma 97.6% | UACC-62 melanoma 103% | LOX IMVI melanoma 91.3% | SK-MEL-28 melanoma 108% | SK-MEL-2 melanoma 104% | EKVX NSCLC 101% | SN12C renal 111% | UO-31 renal 96% | TK-10 renal 103% | ACHN renal 110% | CAKI-1 renal 95.2% | A498 renal 79.5% | CCRF-CEM leukemia 93.6% | MOLT-4 leukemia 108%

CC(C)C1=NOC(=O)C1=Cc1cn(-c2ccccc2)nc1-c1ccccc1
active: CCRF-CEM leukemia 8.48% | MOLT-4 leukemia 7.72%
inactive: HCT-15 colon 77.4% | HT29 colon 49.2% | SNB-75 CNS 72.5% | SNB-19 CNS 74.8% | U251 CNS 53% | PC-3 prostate 67.9% | SK-MEL-5 melanoma 91.6% | UACC-62 melanoma 76.1% | LOX IMVI melanoma 18% | SK-MEL-28 melanoma 95.1% | SK-MEL-2 melanoma 99.2% | EKVX NSCLC 99.3% | SN12C renal 79.2% | UO-31 renal 70.2% | TK-10 renal 82.3% | ACHN renal 84.5% | CAKI-1 renal 57.7% | A498 renal 93.6%
